Screen size: about 5,500 compounds; about 2,000 (36%) were called active. Not shown: some 18% with an inconclusive outcome. Rule as the data show it: active = normalized growth mostly below about 0.91 (no sharp cut-off); inconclusive = no clear call, values can overlap the other calls; inactive = mostly above about 0.92. The list shows a part of the results.
Test: chemical genetic growth profiling, strain panel (AID 1159580);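 also: tested at 20 µM; growth read once vehicle control cultures reached saturation at 30 °C; 1 = growth at the plate median or of vehicle wells; lower values mean less growth of the strain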
Settings: growth OD

Measured: normalized growth

CC(=O)O[C@H]1CC[C@@]2(C)C(C[C@@H](OC(C)=O)[C@]3(C)C2CC[C@@]2(C)[C@H](c4ccoc4)OC(=O)[C@H]4O[C@]423)C1(C)C (stereo partly drawn)
inactive: S. cerevisiae deletion strains, locus YJL187C, strain SWE1, active compounds read low 1 | S. cerevisiae deletion strains, locus YJR066W, strain TOR1, active compounds read low 0.997 | S. cerevisiae deletion strains, locus YKL068W, active compounds read low 1 | S. cerevisiae deletion strains, locus YKL085W, strain MDH1 (second series), active compounds read low 1.04 | S. cerevisiae deletion strains, locus YKL085W, strain MDH1, active compounds read low 1.04 | S. cerevisiae deletion strains, locus YKL160W, strain elf1, active compounds read low 1.02 | S. cerevisiae deletion strains, locus YKL190W, strain CNB1, active compounds read low 1 | S. cerevisiae deletion strains, locus YKR001C, strain vps1, active compounds read low 1 | S. cerevisiae deletion strains, locus YKR026C, strain gcn3, active compounds read low 0.971 | S. cerevisiae deletion strains, locus YKR091W, strain srl3, active compounds read low 0.991 | S. cerevisiae deletion strains, locus YLL001W, strain dnm1, active compounds read low 0.988 | S. cerevisiae deletion strains, locus YLL026W, active compounds read low 0.995 | S. cerevisiae deletion strains, locus YLL041C, strain sdh2, active compounds read low 0.987 | S. cerevisiae deletion strains, locus YLR027C, strain aat2, active compounds read low 1 | S. cerevisiae deletion strains, locus YLR039C, strain RIC1, active compounds read low 1.01 | S. cerevisiae deletion strains, locus YLR058C, strain SHM2, active compounds read low 1.01 | S. cerevisiae deletion strains, locus YLR102C, strain apc9, active compounds read low 1.02 | S. cerevisiae deletion strains, locus YLR113W, strain HOG1, active compounds read low 0.991 | S. cerevisiae deletion strains, locus YLR221C, strain rsa3, active compounds read low 1.01 | S. cerevisiae deletion strains, locus YLR258W, strain gsy2, active compounds read low 0.994 | S. cerevisiae deletion strains, locus YLR262C, strain YPT6 (second series), active compounds read low 1.05 | S. cerevisiae deletion strains, locus YLR262C, strain YPT6, active compounds read low 1.1 | S. cerevisiae deletion strains, locus YLR268W, strain sec22, active compounds read low 0.999 | S. cerevisiae deletion strains, locus YLR320W, strain mms22, active compounds read low 1.01 | S. cerevisiae deletion strains, locus YLR330W, strain CHS5, active compounds read low 1.01 | S. cerevisiae deletion strains, locus YLR342W, strain FKS1, active compounds read low 0.994 | S. cerevisiae deletion strains, locus YLR357W, strain rsc2, active compounds read low 0.951 | S. cerevisiae deletion strains, locus YLR370C, strain arc18, active compounds read low 0.996 | S. cerevisiae deletion strains, locus YLR371W, strain rom2, active compounds read low 1.01 | S. cerevisiae deletion strains, locus YLR384C, strain iki3, active compounds read low 1 | S. cerevisiae deletion strains, locus YLR418C, strain cdc73, active compounds read low 1.06 | S. cerevisiae deletion strains, locus YML016C, strain PPZ1, active compounds read low 1.02 | S. cerevisiae deletion strains, locus YML032C, strain rad52, active compounds read low 1.01 | S. cerevisiae deletion strains, locus YML120C, strain ndi1, active compounds read low 0.989 | S. cerevisiae deletion strains, locus YML124C, strain tub3, active compounds read low 1.01 | S. cerevisiae deletion strains, locus YMR058W, strain fet3, active compounds read low 1 | S. cerevisiae deletion strains, locus YMR078C, strain ctf18, active compounds read low 1.02 | S. cerevisiae deletion strains, locus YMR125W, strain sto1, active compounds read low 0.99 | S. cerevisiae deletion strains, locus YMR129W, active compounds read low 0.996 | S. cerevisiae deletion strains, locus YMR205C, strain PFK2, active compounds read low 0.968 | S. cerevisiae deletion strains, locus YMR223W, strain ubp8, active compounds read low 1.03 | S. cerevisiae deletion strains, locus YMR231W, strain pep5, active compounds read low 0.994 | S. cerevisiae deletion strains, locus YMR263W, strain SAP30, active compounds read low 1.02 | S. cerevisiae deletion strains, locus YMR307W, strain GAS1, active compounds read low 0.994 | S. cerevisiae deletion strains, locus YNL067W, strain RPL9B, active compounds read low 1.05 | S. cerevisiae deletion strains, locus YNL071W, strain lat1, active compounds read low 1 | S. cerevisiae deletion strains, locus YNL183C, strain NPR1, active compounds read low 1 | S. cerevisiae deletion strains, locus YNL209W, strain ssb2, active compounds read low 1 | S. cerevisiae deletion strains, locus YNL233W, strain BNI4, active compounds read low 1.05 | S. cerevisiae deletion strains, locus YNL248C, strain rpa49, active compounds read low 1.01 | S. cerevisiae deletion strains, locus YNL250W, strain rad50, active compounds read low 1.05 | S. cerevisiae deletion strains, locus YNL271C, strain bni1, active compounds read low 1.02 | S. cerevisiae deletion strains, locus YNL298W, strain CLA4, active compounds read low 1.01 | S. cerevisiae deletion strains, locus YNL307C, strain MCK1, active compounds read low 1.02 | S. cerevisiae deletion strains, locus YNL322C, strain KRE1 (second series), active compounds read low 0.997 | S. cerevisiae deletion strains, locus YNR049C, strain mso1, active compounds read low 0.985 | S. cerevisiae deletion strains, locus YNR052C, strain pop2, active compounds read low 1.03 | S. cerevisiae deletion strains, locus YOL006C, strain TOP1, active compounds read low 1.04 | S. cerevisiae deletion strains, locus YOL012C, strain htz1 0.707 | S. cerevisiae deletion strains, locus YOL147C, strain pex11, active compounds read low 1.01 | S. cerevisiae deletion strains, locus YOR001W, strain rrp6, active compounds read low 1.02 | S. cerevisiae deletion strains, locus YOR061W, strain CKA2, active compounds read low 1 | S. cerevisiae deletion strains, locus YOR069W, strain VPS5, active compounds read low 1.01 | S. cerevisiae deletion strains, locus YOR070C, strain gyp1, active compounds read low 0.997 | S. cerevisiae deletion strains, locus YOR080W, strain dia2, active compounds read low 0.996 | S. cerevisiae deletion strains, locus YOR083W, strain WHI5, active compounds read low 1.03 | S. cerevisiae deletion strains, locus YOR106W, strain vam3, active compounds read low 1.03 | S. cerevisiae deletion strains, locus YOR136W, strain idh2, active compounds read low 1.02 | S. cerevisiae deletion strains, locus YOR144C, strain elg1, active compounds read low 1.01 | S. cerevisiae deletion strains, locus YOR184W, strain ser1, active compounds read low 1 | S. cerevisiae deletion strains, locus YOR231W, strain MKK1, active compounds read low 1.02 | S. cerevisiae deletion strains, locus YOR265W, strain rbl2, active compounds read low 1 | S. cerevisiae deletion strains, locus YOR270C, strain vph1, active compounds read low 1.01 | S. cerevisiae deletion strains, locus YOR290C, strain snf2, active compounds read low 0.942 | S. cerevisiae deletion strains, locus YOR316C, strain cot1, active compounds read low 1.01 | S. cerevisiae deletion strains, locus YPL051W, strain arl3, active compounds read low 1.03 | S. cerevisiae deletion strains, locus YPL078C, strain atp4, active compounds read low 1.02 | S. cerevisiae deletion strains, locus YPL106C, strain sse1, active compounds read low 0.981 | S. cerevisiae deletion strains, locus YPL240C, strain hsp82, active compounds read low 1 | S. cerevisiae deletion strains, locus YPL241C, strain CIN2, active compounds read low 1 | S. cerevisiae deletion strains, locus YPL256C, strain CLN2, active compounds read low 1.05 | S. cerevisiae deletion strains, locus YPR119W, strain clb2, active compounds read low 1.01 | S. cerevisiae deletion strains, locus YPR141C, strain kar3, active compounds read low 1.02 | S. cerevisiae deletion strains, locus YPR163C, strain tif3, active compounds read low 1.02 | S. cerevisiae deletion strains, locus YPR167C, strain met16, active compounds read low 1.01 | S. cerevisiae deletion strains, strain wtn01, active compounds read low 1.02 | S. cerevisiae strains, strain wild type, active compounds read low 1.02
active: S. cerevisiae deletion strains, locus YKL009W, strain mrt4, active compounds read low 1.47 [resistant]

Reference: PubChem BioAssay AID1159580 (chemical genetic matrix, 2015)
